The results in this text go back to ChEMBL document CHEMBL4513216, “Probing the Open Global Health Chemical Diversity Library for Multistage-Active Starting Points for Next-Generation Antimalarials” (ACS Infect Dis, 2020).

Among all 68,000 compounds or so, about 2,700 (4%) showed an effect of 50% or more. Many of the other results were omitted from the sample, so strong results are more common in it than they were.

This assay relates to Plasmodium berghei. Put plainly: Screen against P. berghei liver stage (PbLuc), transformed with Luciferase, at 2uM. Format: functional, HepG2. The settings on record: tested at 2 uM.
On to `O=C(N[C@]12CC1CN(C(=O)c1ccco1)C2)c1ccco1` (stereo not given in full), for which the INHIBITION was determined as -50.87%.
Regarding `Cc1cc(CN(C)C2CCCN(Cc3noc(C4CC4)n3)C2)no1` (stereo not given), the INHIBITION is 28.65%.
The same measure for `O=C(c1cccc2ncccc12)N1CCCC(n2ccnc2)C1` (stereo not given): 43.85%; for `COCC1CN(C(=O)c2ccnnc2)Cc2c1cnn2C` (stereo not given): 6.57%.
With `C=C(C)CNC(=O)C1CCC(=O)N(C2CCCC2)C1` (stereo not given), the INHIBITION stood at 2.52%.
Consider `O=C(CC1CCCCC1)N1CCC(c2ncc3c(n2)CCNC3)CC1`, for which the INHIBITION was 6.4%.
The value for `CCS(=O)(=O)NCc1cccnc1N1CCCC(O)C1` (stereo not given) was -5.31%; that for `c1cc(CN2CCOCC3(C2)CN(Cc2nccs2)CCO3)ccn1` (stereo not given) was 24.93%.
`O=C(C1CCOCC1)N1C[C@@H]2CC[C@H]1CN(C1Cc3ccccc3C1)C2`: the INHIBITION is listed as 27.33%.
As to `O=C(NCC1(O)CCSC1)c1ccoc1` (stereo not given), the INHIBITION came to 22.4%.
In the case of `Cc1occc1C(=O)N1CCc2c(CNS(C)(=O)=O)cncc2C1`, the INHIBITION was -15.09%.
The same measure for `CCN(C)C(=O)c1ccc2c(c1)C(c1nc[nH]n1)CN2S(C)(=O)=O` (stereo not given): 53.55%.
As to `Cc1noc(C)c1CN1CCC2(CCN(Cc3cccc(F)c3)CC2)C1`, the INHIBITION is 24.04%.
The same measure for `Cn1ccnc1CN1CCN(CC(O)c2cccc(F)c2)CC1` (stereo not given): -0.3%; for `COc1cc(F)c(-n2cnc(CCNC(C)=O)c2)cc1F`: 60.13%.
In the case of `Cc1cnc(CN(Cc2ccc(Cl)s2)C2CCN(C)C2)o1` (stereo not given), the INHIBITION came out at 14.83%.
Turning to `Cc1cccc2nc(CNC(=O)N3CCC(OCC4CC4)CC3)cn12`, the INHIBITION is listed as 38.2%.
As for `NC(=O)c1ccc(CN2CCC(N3CCCC3)CC2)cc1`, the INHIBITION is -29.69%.
The value for `COc1cnc(N2C[C@H](CO)C[C@H](CN3CCOCC3)C2)nc1` was -3.87%.
With `CC(C)S(=O)(=O)NCC1CCCN(C(=O)c2ccc(Cl)cc2)C1` (stereo not given), the INHIBITION is listed as 16.82%.
As to `O=C(c1cccnc1O)N1CCN(Cc2ccccc2F)CC1`, the INHIBITION is -24.15%.
On to `Cc1nc(N(C)Cc2cccc(O)c2)nc2cc(S(C)(=O)=O)ccc12`, for which the INHIBITION is recorded as 33.4%.
In the case of `CCc1cn[nH]c1C1CCCN(C(=O)c2cnc(NC(C)C)nc2)C1` (stereo not given), the INHIBITION is given as 56.49%.
With `Cc1cc(C2CCC2)nc(NCC(C)(C)N2CCCC2)n1`, the INHIBITION was 7.85%.
For the molecule `Cc1nc(C)n(CC2CN(Cc3ccccc3OC(C)C)CCO2)n1` (stereo not given), the INHIBITION was -3.06%.
Regarding `Cc1cc(C2CCCN2C(=O)c2ccc(OCC(N)=O)cc2)no1` (stereo not given), the INHIBITION is listed as 34.18%.
For the molecule `Cc1nc2c(c(NC3CC3)n1)CCN(C(=O)C1(C#N)CC1)CC2`, the INHIBITION is reported as -5.44%.
The value for `COc1ccccc1CN(C)C(=O)CN1CC(n2nc(C)cc2C)C1` was 18.15%; that for `CC(O)CN1CCN(C(=O)c2cccn2Cc2ccccc2)CC1` (stereo not given) was 15.28%.
Turning to `CCc1nc2ccccc2c(=O)n1CC1(O)CCN(C(=O)COC)CC1`, the INHIBITION is 56.99%.
The value for `OC1(CN2CCCC(Cn3cncn3)C2)CCCCC1` (stereo not given) was 19.9%; that for `O=C1CC(c2ccccc2)C2(CCN(Cc3ccncc3)CC2)N1` (stereo not given) was 54.07%; that for `COc1cccc(S(=O)(=O)NC(=O)COC2CCCCC2)c1` was -1.02%.
As to `CCC(C)(C)n1nnnc1C(c1cccs1)N1CCc2ccccc2C1` (stereo not given), the INHIBITION turned out to be 36.24%.
Turning to `CCCc1nc(CNCC2CCCN2c2cccnn2)no1` (stereo not given), the INHIBITION is 19.76%.
For the molecule `COC(=O)CN(C(=O)c1ccc(Cl)o1)c1cccc(F)c1`, the INHIBITION is reported as 34.65%.
The value for `O=C(Nc1ccc(N2CCCC2)nc1)N1CCc2sccc2C1` was -19.54%.
Regarding `CNc1[nH]nc(N)c1C(=O)Nc1ccccc1`, the INHIBITION is 0.86%.
For `Cc1noc(C)c1CN1CC[C@@H]2O[C@@H](COCC(C)C)CC[C@@H]21`, the INHIBITION was 13.87%.
In the case of `O=C(Cc1cccs1)N1CCC2(CCCN(CC3CCOCC3)C2)C1` (stereo not given), the INHIBITION is reported as 54.62%.
For the molecule `Cc1ncnc2c1CCN(CC(=O)N(C)C)CC2`, the INHIBITION is given as 18.15%.
As for `O=C1COc2c(cccc2C(=O)N2CCCC2Cn2cccn2)N1` (stereo not given), the INHIBITION is 24.56%.
As for `Cc1cc(NC(=O)NCC(C)N2CCOCC2)n(C)n1` (stereo not given), the INHIBITION was 25.53%.
As to `Cc1nc(C)c(C(=O)NCCNc2ncccc2C(F)(F)F)s1`, the INHIBITION was found to be -90.65%.
In the case of `Cc1ccc(N2CC[C@H]3O[C@@H](C(=O)NCc4ccco4)CC[C@H]32)nn1`, the INHIBITION is recorded as 4.64%.
As for `Cc1noc(C)c1CN1CCC(N(C)Cc2nnc(C3CC3)n2C)C1` (stereo not given), the INHIBITION was -37.68%.
Take `CC(OCC1CC1)C(=O)N1CCCN(c2nc3ccccc3[nH]2)CC1` (stereo not given): the INHIBITION is given as -38.2%.
The same measure for `CC1(C)[C@@H]2CC=C(CN3CCCn4nc(CCC(=O)O)cc4C3)[C@H]1C2`: 6.88%; for `OCc1csc(N2CCN(Cc3cccc(F)c3)CC2)n1`: 45.82%.
As for `CCNC(=O)C1CCN(Cc2csc(-c3ccc(C)o3)n2)CC1`, the INHIBITION amounted to 50.12%.
The same measure for `CN(Cc1ccc(F)cc1)CC1(O)CCN(C(=O)c2ccsc2)C1` (stereo not given): 47.4%.
The same measure for `NC(=O)N1CC[C@@H]2O[C@@H](COCC(=O)N3CCCC3)CC[C@@H]21`: 35.98%.
Turning to `COc1ccc(C[C@H]2CN(C(=O)c3ccn(C)n3)CC[C@H]2OC)cc1`, the INHIBITION is 15.57%.
Take `Cc1ncsc1CCN(C)C(=O)CN1CC2(CCCC2)CC1=O`: the INHIBITION is 52.3%.
For the molecule `Cn1ccc(C(=O)N2CCC(Cc3cccc4cccnc34)C2)n1` (stereo not given), the INHIBITION is given as 9.79%.
For the molecule `Cc1nc(N2CCCC2)nc2c1CCN(C(=O)NC(C)C)CC2`, the INHIBITION is on record as -4.2%.
On to `CC(C)N1CCOC(CC(=O)N2CCCN(Cc3ccncc3)CC2)C1` (stereo not given), for which the INHIBITION is on record as 18.22%.
In the case of `CCn1nc(C)c(NC(=O)CCn2ncc3cc(C)ccc32)c1C`, the INHIBITION is on record as 24.79%.
The same measure for `CC(C)C(NC(=O)Cn1ccc(=O)n(C)c1=O)c1ccc(F)cc1` (stereo not given): -56.99%; for `COCCNC(=O)[C@H]1C[C@@H]2CCN(c3nncs3)C[C@H]2O1`: 21.08%.
Consider `COc1cccc(C2CC(=O)Nc3nc(N4CCCCC4)sc32)c1OC` (stereo not given), for which the INHIBITION is reported as -18.15%.
On to `O=C(CCc1ccc(Cl)cc1)N[C@@H]1CC[C@@H](O)[C@@H]1O`, for which the INHIBITION was -11.3%.
Regarding `O=C(C(CNCc1cccnc1)c1ccccc1)N1CCOCC1` (stereo not given), the INHIBITION is reported as 17.33%.
On to `CC(C)(O)CN1CCN(C(=O)c2cccn2Cc2cccnc2)CC1`, for which the INHIBITION stood at 54.5%.
With `Cc1nc(-c2ccccc2)nc2c1CCN(Cc1nccn1C)CC2`, the INHIBITION is 3.18%.
For `O=C(NCc1cc(C2CC2)n(C2CCCC2)n1)C1CC1`, the INHIBITION is listed as 14.47%.
With `CN(C)CCC1CCN(Cc2ccn(C)c(=O)c2)CC1`, the INHIBITION is 16.84%.
Regarding `COC(=O)c1sc2cccc(F)c2c1CNC(=O)C1CC1`, the INHIBITION was 15.28%.
On to `Cc1ocnc1C(=O)N1CCN(CCOc2ccccc2)CC1`, for which the INHIBITION is listed as 41.86%.
For `Cc1ccc(C(=O)NC2CCN(C(=O)Nc3ccccn3)CC2)o1`, the INHIBITION is listed as 20.11%.
In the case of `COc1cc(CNCC(C)O)cc(Cl)c1OCc1ccc(C)cc1` (stereo not given), the INHIBITION stood at 44.51%.
`CCNC(c1ccc(C(C)C)cc1)c1cccnc1` (stereo not given): the INHIBITION is 58.05%.
For `O=C(O)c1csc(S(=O)(=O)N2CCCc3cccc(OC(F)F)c32)c1`, the INHIBITION was -58.31%.
For the molecule `Cc1nc(O)cc([C@@H]2CN(C(=O)C3CC3)C[C@H]2c2ccccc2F)n1`, the INHIBITION came to -7.22%.
On to `O=C(NCc1ccc(Cl)s1)c1cc(CN2CCCC(O)C2)on1` (stereo not given), for which the INHIBITION is 4.38%.
As to `COc1cc(C)cc(C(C(=O)O)N(C)Cc2ccon2)c1OC` (stereo not given), the INHIBITION was found to be 76.6%.
For `Cc1cc2n(n1)CCN(c1nc(N(C)C)nc3c1CCNC3)C2`, the INHIBITION is on record as 15.46%.
Regarding `CC(=O)N1CCS(=O)(=O)[C@@H]2CCN(S(=O)(=O)CC(C)C)CC[C@@H]21`, the INHIBITION was -12.76%.
The same measure for `Cc1cccc2cc(C(=O)N3CCC(F)(F)CC3)n(C)c12`: 28.1%; for `Cc1nsc(C(=O)NCCc2cccs2)n1`: 55.25%.
Regarding `CS(=O)(=O)NCCC(=O)NC1(c2ccc(F)cc2)CCCC1`, the INHIBITION was 5.17%.
The same measure for `Cc1nc(O)cc(CCNC(=O)CN2CCCCCC2)n1`: 4.12%; for `CCc1ccccc1OC1CN(C(=O)c2ccnc(OC)c2)C1`: 72.94%.
For `COCCOc1ccc(NC(=O)C2CC(=O)N(C3CC3)C2)cn1` (stereo not given), the INHIBITION is on record as -45.07%.
The same measure for `CCN1CCC(NC(=O)Cn2cc(C)c3ccccc32)CC1`: -3.38%; for `CN1CCN(Cc2nnc(C3CCN(CC4CC4)CC3)n2C)CC1`: -0.04%.
The same measure for `Cc1noc(C)c1-c1cncc(C2CCCN2Cc2cn(C)cn2)n1` (stereo not given): 50.32%; for `CCS(=O)(=O)N(C)C1CCN(C(=O)c2cc(C)cc(C)c2)CC1`: -37.02%; for `COCc1nc(C2CC2)nn1-c1cc(Cl)ccc1OC`: 52.98%.
For `Cn1c2c(ccc1=O)CC(NC(=O)c1ccsc1)CC2` (stereo not given), the INHIBITION turned out to be 0.57%.
The same measure for `CCn1cnnc1CCNC(=O)CCNC(=O)c1ccccc1F`: 52.98%; for `Cc1cccc(N2CCCC3(C2)CN(S(C)(=O)=O)CCO3)c1` (stereo not given): -51.66%; for `O=C(Cc1c(F)cccc1F)N1CCN(CC(=O)N2CCCC2)CC1`: 57.95%.
Take `O=C(C1CC1)N1CCN(c2ccc(-n3cncn3)nn2)CC1`: the INHIBITION came out at 42.14%.
As for `Cc1ccc(CNC(=O)CN2CCN(CC(O)C3CC3)CC2)cc1` (stereo not given), the INHIBITION amounted to -10.6%.
Turning to `CCC(=O)N1CCC2(CC1)CC(CC(=O)N(C)C)c1ccc(F)cc12` (stereo not given), the INHIBITION was -0.45%.
Regarding `O=C(NCC1CC1)C1CN(C(=O)c2cccnc2)CC12CCOCC2` (stereo not given), the INHIBITION was determined as -1.37%.
Turning to `Cc1ccc(NC(=O)Nc2c(O)c3ccccc3oc2=O)cc1C`, the INHIBITION turned out to be 8.92%.
With `CC(C)c1nnc2n1CCN(C(=O)CN1CCc3sccc3C1)C2`, the INHIBITION was -9.3%.
The same measure for `Cc1nc(NCCC23CCCN2CCC3)cc(C2CCCNC2)n1` (stereo not given): 55.66%.
Take `CN(C)S(=O)(=O)N1CCO[C@H]2[C@H](Oc3cccnc3)CC[C@@H]21`: the INHIBITION amounted to -16.75%.
As for `COc1cc(N2CCC(c3nccn3Cc3ccccn3)CC2)ncn1`, the INHIBITION is 53.19%.
For `COc1ccc2c(c1)CCCN(C(C)C(=O)NC(N)=O)C2` (stereo not given), the INHIBITION is 6.92%.
As for `O=C(O)c1ccccc1-c1ccc(CNC(=O)C2CCOCC2)cc1`, the INHIBITION came out at 22.95%.
Consider `COc1ccc(C2=Nn3c(CN)nnc3-c3ccccc3C2)cc1`, for which the INHIBITION is given as 42.64%.
